PLC-gamma1 inh – PLC-gamma1 (human) inhibition, primary screen; 370,000 tested, 0.84% active; purified PLC-gamma1, fluorogenic substrate, fluorescence; P19174; inhibition, % at 12.2 µM; AID 720700; in the data active = inhibition above about 9.5%
KLK7 zymogen act – activators of human kallikrein-7 zymogen. purified proKLK7, EDANS-DABCYL substrate fluorescence; 100% is mature enzyme control, 0% vehicle. activation, % at 7 µM. 370,000 tested, 0.9% active;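 active = activation above the mean of all tested compounds plus 3 SD, computed per campaign excluding outliers beyond control limits, cut at about 13% in these data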
PLCb3 inh – PLC-beta3 (human) inhibition, primary screen; Purified PLC-beta3, fluorogenic substrate, fluorescence; inhibition, % at 12.2 µM; 370,000 tested, 0.18% active; AID 720704; in the data active = inhibition above about 11%;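 also: 0% = median of compound wells on plate and 100% = full blocker control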
Target sequence (Q01970 whole entry, looked up): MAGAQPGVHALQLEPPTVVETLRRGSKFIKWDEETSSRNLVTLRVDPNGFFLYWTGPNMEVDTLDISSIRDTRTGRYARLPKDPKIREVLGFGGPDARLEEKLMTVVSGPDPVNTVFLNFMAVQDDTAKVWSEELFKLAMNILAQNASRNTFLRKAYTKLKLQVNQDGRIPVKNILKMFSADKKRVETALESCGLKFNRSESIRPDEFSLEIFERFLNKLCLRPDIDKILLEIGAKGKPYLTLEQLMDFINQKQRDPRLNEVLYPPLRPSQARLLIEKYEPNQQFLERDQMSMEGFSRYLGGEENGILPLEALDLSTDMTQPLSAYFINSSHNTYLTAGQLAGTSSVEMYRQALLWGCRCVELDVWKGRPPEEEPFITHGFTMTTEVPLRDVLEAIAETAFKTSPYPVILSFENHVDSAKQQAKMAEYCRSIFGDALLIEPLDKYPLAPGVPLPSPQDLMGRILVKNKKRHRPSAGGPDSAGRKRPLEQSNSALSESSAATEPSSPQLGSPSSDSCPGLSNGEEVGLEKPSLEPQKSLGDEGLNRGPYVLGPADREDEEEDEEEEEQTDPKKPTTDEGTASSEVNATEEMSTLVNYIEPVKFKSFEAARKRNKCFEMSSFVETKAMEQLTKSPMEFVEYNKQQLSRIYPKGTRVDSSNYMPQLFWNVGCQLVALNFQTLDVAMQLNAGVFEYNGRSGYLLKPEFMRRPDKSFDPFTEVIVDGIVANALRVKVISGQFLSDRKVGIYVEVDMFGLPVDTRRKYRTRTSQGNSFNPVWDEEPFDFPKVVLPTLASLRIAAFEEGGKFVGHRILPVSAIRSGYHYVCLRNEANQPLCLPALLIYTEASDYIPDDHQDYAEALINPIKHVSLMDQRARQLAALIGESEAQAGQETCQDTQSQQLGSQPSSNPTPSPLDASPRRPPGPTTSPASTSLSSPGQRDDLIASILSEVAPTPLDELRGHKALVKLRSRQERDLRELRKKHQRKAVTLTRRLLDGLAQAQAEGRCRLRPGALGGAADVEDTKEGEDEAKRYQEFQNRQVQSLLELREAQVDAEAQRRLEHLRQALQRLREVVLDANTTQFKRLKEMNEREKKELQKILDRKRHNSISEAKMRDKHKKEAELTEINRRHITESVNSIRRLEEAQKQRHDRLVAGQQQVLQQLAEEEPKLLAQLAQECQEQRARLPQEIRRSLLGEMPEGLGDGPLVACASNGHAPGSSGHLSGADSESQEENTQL
ADAM17 inh – inhibits human ADAM17 | inhibition, % at 6.95 µM | recombinant ADAM17, EDANS/DABCYL FRET peptide cleavage | 370,000 tested, 0.83% active | AID 720648 | P78536;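 active = inhibition above the mean of compounds lying between control limits plus 3 SD, set per campaign, cut at about 8.5% in these data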;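 also: 0% = DMSO-only wells as the low control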
ADAM10 inh – inhibits human ADAM10 | recombinant ADAM10, EDANS/DABCYL FRET peptide cleavage, 3 h | AID 720582 | 370,000 tested, 0.62% active | O14672 | inhibition, % at 7 µM;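 active = inhibition above a per-campaign cutoff equal to the mean of compounds falling between control-based bounds plus 3 SD, cut at about 20% in these data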;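 also: 0% = DMSO wells while the 100% control is not disclosed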
KLK7 act conf – proKLK7 activation, confirmation. shares compounds with KLK7 zymogen act. purified proKLK7, EDANS-DABCYL substrate fluorescence; scaled: vehicle 0, mature enzyme 100. activation, % at 7 µM. 3,200 tested, 68% active. AID 686949;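 active = activation, as change over the incubation, above the mean of all tested compounds plus 3 SD, cut at about 13% in these data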
EDANS-DABCYL int – counter-screen for kallikrein-7 activators: EDANS-DABCYL optical interference. shares compounds with KLK7 zymogen act. EDANS-DABCYL substrate fluorescence interference, no enzyme, 4 h; solvent 0%, active enzyme control 100%. activation, % at 7 µM. 3,200 tested, 80% active;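 active = activation above the all-compound mean plus 3 SD, ignoring values outside control-based bounds, cut at about 4.8% in these data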;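 also: value is the 4 h activation minus the activation read at time zero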
EDANS interf – EDANS fluorescence interference in dose response, no enzyme; shares compounds with KLK7 zymogen act; EDANS-DABCYL peptide fluorescence interference; EC50, µM; 250 tested, 20% active; AID 720493;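 active = compounds that raise the fluorescence signal in this interference counterscreen, with EC50 at or below 10 µM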;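 also: intact quenched peptide substrate alone read at 355 nm excitation and 520 nm emission; signal is fluorescence gain from T0 to T4 after four hours at room temperature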
The depositor's hits bear a star; i = inactive; nt = not tested or not shown. Compounds with a hit are over-represented: about 2.9% of the library has one in this group of screens.

SMILES	PLC-gamma1 inh	KLK7 zymogen act	PLCb3 inh	ADAM17 inh	ADAM10 inh	KLK7 act conf	EDANS-DABCYL int	others
COC(=O)[C@]12C[C@H](CC(=O)NCc3cccc(C(F)(F)F)c3)C(=O)N(Cc3ccc(Cl)cc3Cl)C1=C[C@H](C1CCCC1)O[C@@H]2C	0.5	0.0	3.1	-4.0	-6.1	nt	nt
CCCn1c(=N)c(C(=O)NCC2CCCO2)cc2c(=O)n3cccc(C)c3nc21 (stereo not drawn)	i	83.4*	i	i	i	5.2	2.6
CS(=O)(=O)N[C@@H]1C[C@@H]2O[C@H](CO)CC[C@@H]2O[C@@H]1CCc1ccc(/C=C/c2ccccc2)cc1	0.3	-0.3	-2.3	0.1	-0.4	nt	nt
CCN(CC)S(=O)(=O)c1ccc2c(c1)nc(CCC(=O)Nc1ccc3c(c1)OCO3)n2C	-4.7	0.2	-8.8	-0.9	-2.8	nt	nt
O=S(=O)(Nc1ccc(-c2nc3cccnc3s2)cc1)c1cccs1	-484.1	-2.8	i	i	i	nt	nt
COC(=O)C(C)Oc1ccc2c3c(c(=O)oc2c1)CCCCC3 (stereo not drawn)	-204.5	24.7*	-285.6	-366.9	i	1.5	-6.7
N#CC1C(=O)Nc2cccnc21 (stereo not drawn)	-296.9	36.6*	-377.4	-369.3	i	33.9*	33.3*
CCCCC[C@H](C)N1C[C@H](COCc2ccccc2)Oc2cc(N3CC[C@H](O)C3)ccc2S1(=O)=O	1.4	-0.3	-1.5	6.6	5.8	nt	nt
O=C(Nc1ccccc1)Nc1sccc1-c1nc2ccccc2s1	-303.5	34.7*	-348.4	-28.6	-66.5	-212.1	-177.1
O=S(=O)(Nc1ccc(-c2nc3cccnc3s2)cc1)c1ccccc1F	i	98.7*	i	i	i	66.0*	72.7*
CNc1cncc(-c2ccc(CN3CCOCC3)cc2)n1	i	82.4*	i	i	i	67.4*	77.9*
COC(=O)C1C(O)=C(C=Nc2cccc3ccccc23)C(=O)CC1(C)C (stereo not drawn)	-102.5	33.8*	-139.8	-82.9	-220.9	24.7*	23.2*
COc1cc2c(cc1OC)C(CCc1ccccc1)=NCC2	i	152.4*	i	i	i	62.9*	79.8*
NC(=O)C1CCCN(C(=O)c2ccc(Cl)cc2)C1 (stereo not drawn)	2.0	0.5	5.6	0.3	-3.1	nt	nt
O=C(/C=C/c1ccco1)c1ccccc1O	-14.6	8.3	-15.8	-3.1	-12.5	nt	nt
O=c1[nH]c2cc3c(cc2cc1CN(Cc1nnnn1CC1CCCO1)C1CCCCC1)OCO3 (stereo not drawn)	i	50.9*	i	-243.6	i	-90.3	-72.8
COc1ccc(/C=C/C(=O)NC(=S)Nc2ccc(S(N)(=O)=O)cc2)cc1OC	-75.6	19.3*	-107.7	-11.2	-21.3	12.8*	17.2*
C=CCNC(=S)NNC(=O)c1csc(CC)c1	2.6	-0.3	6.2	2.5	-4.4	nt	nt
COc1ccc(-c2cc(C(F)(F)F)n3nc(C(=O)NCCCn4ccnc4)cc3n2)cc1	i	57.4*	i	-317.3	i	-215.6	-197.7
Cc1cccc(NC(=O)c2sc3nc(C)nc(N4CCOCC4)c3c2C)c1	-3.8	1.1	-4.2	-0.4	6.7	nt	nt
COc1ccc(-c2cc(-c3nnc4sc(Cc5cccs5)nn34)[nH]n2)cc1	1.4	0.5	-1.3	-2.0	-1.3	nt	nt
COc1ccc(CNC(=O)COC(=O)c2cc(-c3cccs3)nc3ccccc23)cc1OC	-448.6	14.8*	i	-82.8	-345.4	-3.5	0.1
COCCCNc1oc(/C=C/c2ccccc2)nc1C#N	i	43.5*	i	i	i	56.9*	61.1*
CCN(CC)C(=O)c1cc2c(=O)n3cccc(C)c3nc2s1	i	20.4*	i	i	i	12.9*	15.3*
COc1ccc2[nH]c(=O)c(C(c3nnnn3CC3CCCO3)N3CCc4ccccc4C3)cc2c1 (stereo not drawn)	-134.1	20.5*	-181.5	-110.2	i	11.4	9.9*
SMILES	PLC-gamma1 inh	KLK7 zymogen act	PLCb3 inh	ADAM17 inh	ADAM10 inh	KLK7 act conf	EDANS-DABCYL int	others
C=C(C)C1CC=C(C)/C(=N\NC(=O)CNc2cccc3ccccc23)C1 (stereo not drawn)	-88.2	24.9*	-95.4	-116.2	-352.5	6.2	6.8*
Cc1ccc(-c2cc(C(=O)O)c3cc(Br)ccc3n2)s1	-247.8	13.7*	-350.3	-207.9	i	22.0*	26.4*
C=CCn1c(N)c(C(=O)Nc2ccccc2)c2nc3ccccc3nc21	-124.5	-5.2	-145.2	-20.6	-73.3	nt	nt
Cc1ccc(S(=O)(=O)N2c3ccccc3C[C@H]2CC=C(c2ccccc2)c2ccccc2)cc1	1.0	nt	2.2	2.5	7.4	nt	nt
COc1ccc(-n2c(COc3ccc(C)cc3)nnc2SCC(=O)c2ccc(-c3ccccc3)cc2)cc1	1.9	-0.1	1.1	1.6	4.9	nt	nt
CNC(=O)COc1ccccc1C(=O)Nc1ccc2c(c1)oc1ccccc12	-37.7	54.7*	-48.8	-143.2	i	-74.5	-111.4
CCCS(=O)(=O)NC(=O)C1(C)CCN(C(=O)c2cc(C)oc2C)C1 (stereo not drawn)	0.6	0.0	-3.1	-6.5	-17.1	nt	nt
COc1cc2c(cc1OC)CN(C(=O)c1ccccc1C(=O)O)CC2	-74.2	16.5*	-87.2	-19.1	-53.5	6.6	5.2*
O=C(c1ccc(C(F)(F)F)cc1)N1CCC(=O)N([C@H](COCc2ccc(Cl)cc2)Cc2ccccc2)CC1	3.2	0.4	1.1	6.3	13.2	nt	nt
CN(CCc1ccccc1)C(=O)c1ccc(NC(=O)Cc2ccc(NC(=O)C3CCN(C(=O)C4CC4)CC3)cc2)cc1	-1.1	-0.4	-0.4	-1.4	-13.8	nt	nt
CCN1CCN(c2cc(C)c3cc(NC(=S)N4CC(C)CC(C)C4)ccc3n2)CC1 (stereo not drawn)	-176.3	14.0*	-269.7	-188.1	i	1.6	4.0
C=CCOC(=O)C1=C(C)N=c2sc(=C3C(=O)N(CC(=O)O)c4ccccc43)c(=O)n2C1c1ccc(OC)cc1 (stereo not drawn)	-1.2	-0.6	-2.4	-3.6	-6.7	nt	nt
CCC(=O)N1CCc2cc(-c3csc(NC(=O)c4ccco4)n3)ccc21	-15.8	97.8*	-30.2	-10.6	-5.9	22.3*	16.4*	EDANS interf=i
O=C1c2[nH]c3ccccc3c2CC1N1C(=O)c2ccccc2C1=O (stereo not drawn)	-29.6	29.8*	-42.1	-13.1	-66.5	18.5*	17.7*

Assay outcomes: PubChem BioAssay, The Scripps Research Institute Molecular Screening Center
